Experimental data from ChEMBL document CHEMBL2218924, “A broad activity screen in support of a chemogenomic map for kinase signalling research and drug discovery” (Biochem J, 2013).

Columns and labels:
[1] = biological target: T1, Mitogen-activated protein kinase kinase kinase 7 (Homo sapiens) (UniProt O43318); details: at 1 µM
T1 sequence (whole entry): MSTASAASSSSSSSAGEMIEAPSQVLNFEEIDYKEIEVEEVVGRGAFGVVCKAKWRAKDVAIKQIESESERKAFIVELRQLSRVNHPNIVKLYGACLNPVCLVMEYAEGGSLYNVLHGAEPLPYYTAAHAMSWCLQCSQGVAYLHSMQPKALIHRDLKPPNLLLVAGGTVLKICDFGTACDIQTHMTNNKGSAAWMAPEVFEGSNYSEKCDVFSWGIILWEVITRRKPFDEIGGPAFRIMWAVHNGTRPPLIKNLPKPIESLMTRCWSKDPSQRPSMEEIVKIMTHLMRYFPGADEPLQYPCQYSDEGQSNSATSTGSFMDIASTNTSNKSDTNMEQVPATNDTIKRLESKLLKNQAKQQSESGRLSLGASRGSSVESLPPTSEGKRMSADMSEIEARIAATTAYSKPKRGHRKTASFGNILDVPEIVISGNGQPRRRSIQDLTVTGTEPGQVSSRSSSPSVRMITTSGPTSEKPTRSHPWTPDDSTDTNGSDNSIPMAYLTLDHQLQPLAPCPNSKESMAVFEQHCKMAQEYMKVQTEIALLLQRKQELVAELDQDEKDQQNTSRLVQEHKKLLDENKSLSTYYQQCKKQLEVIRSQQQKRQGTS

[2] = biological target: T1, Mitogen-activated protein kinase kinase kinase 7 (Homo sapiens); details: at 10 µM
[3] = biological target: T2, Serine/threonine-protein kinase TAO2 (Homo sapiens) (UniProt Q9UL54); details: at 10 µM
T2 sequence (whole entry): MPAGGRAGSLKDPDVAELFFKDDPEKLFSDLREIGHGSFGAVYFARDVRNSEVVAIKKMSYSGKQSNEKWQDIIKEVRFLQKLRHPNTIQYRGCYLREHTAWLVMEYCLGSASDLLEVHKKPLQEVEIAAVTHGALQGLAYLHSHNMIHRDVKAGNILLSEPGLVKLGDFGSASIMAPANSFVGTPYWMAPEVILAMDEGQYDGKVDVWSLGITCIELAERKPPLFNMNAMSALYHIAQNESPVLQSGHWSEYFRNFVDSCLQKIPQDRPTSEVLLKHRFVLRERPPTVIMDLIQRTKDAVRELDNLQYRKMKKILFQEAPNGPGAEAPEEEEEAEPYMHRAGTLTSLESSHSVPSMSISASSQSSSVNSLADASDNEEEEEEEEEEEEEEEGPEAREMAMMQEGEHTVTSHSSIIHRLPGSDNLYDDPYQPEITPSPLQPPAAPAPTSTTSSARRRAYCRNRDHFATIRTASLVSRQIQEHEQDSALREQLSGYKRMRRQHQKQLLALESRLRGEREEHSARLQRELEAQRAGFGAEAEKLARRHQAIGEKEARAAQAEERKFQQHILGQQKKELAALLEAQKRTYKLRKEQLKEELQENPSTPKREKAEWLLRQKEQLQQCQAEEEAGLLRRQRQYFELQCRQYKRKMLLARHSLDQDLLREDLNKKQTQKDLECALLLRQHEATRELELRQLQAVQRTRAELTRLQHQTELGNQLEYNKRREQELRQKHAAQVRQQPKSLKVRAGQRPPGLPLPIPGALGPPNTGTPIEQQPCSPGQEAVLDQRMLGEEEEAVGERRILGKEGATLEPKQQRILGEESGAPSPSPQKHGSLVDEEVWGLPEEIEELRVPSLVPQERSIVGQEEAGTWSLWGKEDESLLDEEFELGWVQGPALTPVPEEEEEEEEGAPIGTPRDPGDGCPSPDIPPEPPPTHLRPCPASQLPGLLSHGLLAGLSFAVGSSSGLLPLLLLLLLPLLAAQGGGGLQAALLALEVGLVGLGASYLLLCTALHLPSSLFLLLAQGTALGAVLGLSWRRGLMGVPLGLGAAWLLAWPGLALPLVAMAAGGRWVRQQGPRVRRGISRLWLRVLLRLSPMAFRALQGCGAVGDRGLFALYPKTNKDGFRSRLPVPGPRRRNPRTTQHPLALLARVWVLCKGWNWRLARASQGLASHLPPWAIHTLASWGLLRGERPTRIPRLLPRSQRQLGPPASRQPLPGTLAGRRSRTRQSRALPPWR

[4] = biological target: T3, Serine/threonine-protein kinase TBK1 (Homo sapiens) (UniProt Q9UHD2); details: at 10 µM
T3 sequence (whole entry): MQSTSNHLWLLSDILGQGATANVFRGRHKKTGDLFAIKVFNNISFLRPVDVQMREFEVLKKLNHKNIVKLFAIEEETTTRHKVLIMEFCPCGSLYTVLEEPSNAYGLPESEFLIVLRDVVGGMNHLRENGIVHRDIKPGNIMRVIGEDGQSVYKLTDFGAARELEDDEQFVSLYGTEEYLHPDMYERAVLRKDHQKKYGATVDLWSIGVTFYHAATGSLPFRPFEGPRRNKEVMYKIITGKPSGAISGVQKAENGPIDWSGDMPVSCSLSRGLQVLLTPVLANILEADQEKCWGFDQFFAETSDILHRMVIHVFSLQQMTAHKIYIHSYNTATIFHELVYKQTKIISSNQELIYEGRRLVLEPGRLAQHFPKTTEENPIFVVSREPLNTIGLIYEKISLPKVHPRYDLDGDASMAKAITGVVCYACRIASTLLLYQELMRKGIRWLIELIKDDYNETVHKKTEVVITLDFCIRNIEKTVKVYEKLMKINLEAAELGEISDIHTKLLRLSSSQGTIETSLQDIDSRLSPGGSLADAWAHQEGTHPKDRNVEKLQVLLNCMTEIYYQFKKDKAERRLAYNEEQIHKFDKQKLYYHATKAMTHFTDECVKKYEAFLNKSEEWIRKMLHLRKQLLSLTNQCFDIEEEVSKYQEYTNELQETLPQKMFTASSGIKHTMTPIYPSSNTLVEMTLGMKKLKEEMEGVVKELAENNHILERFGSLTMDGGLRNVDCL

[5] = biological target: T4, Inhibitor of nuclear factor kappa-B kinase subunit alpha (Homo sapiens) (UniProt O15111); details: at 10 µM
T4 sequence (whole entry): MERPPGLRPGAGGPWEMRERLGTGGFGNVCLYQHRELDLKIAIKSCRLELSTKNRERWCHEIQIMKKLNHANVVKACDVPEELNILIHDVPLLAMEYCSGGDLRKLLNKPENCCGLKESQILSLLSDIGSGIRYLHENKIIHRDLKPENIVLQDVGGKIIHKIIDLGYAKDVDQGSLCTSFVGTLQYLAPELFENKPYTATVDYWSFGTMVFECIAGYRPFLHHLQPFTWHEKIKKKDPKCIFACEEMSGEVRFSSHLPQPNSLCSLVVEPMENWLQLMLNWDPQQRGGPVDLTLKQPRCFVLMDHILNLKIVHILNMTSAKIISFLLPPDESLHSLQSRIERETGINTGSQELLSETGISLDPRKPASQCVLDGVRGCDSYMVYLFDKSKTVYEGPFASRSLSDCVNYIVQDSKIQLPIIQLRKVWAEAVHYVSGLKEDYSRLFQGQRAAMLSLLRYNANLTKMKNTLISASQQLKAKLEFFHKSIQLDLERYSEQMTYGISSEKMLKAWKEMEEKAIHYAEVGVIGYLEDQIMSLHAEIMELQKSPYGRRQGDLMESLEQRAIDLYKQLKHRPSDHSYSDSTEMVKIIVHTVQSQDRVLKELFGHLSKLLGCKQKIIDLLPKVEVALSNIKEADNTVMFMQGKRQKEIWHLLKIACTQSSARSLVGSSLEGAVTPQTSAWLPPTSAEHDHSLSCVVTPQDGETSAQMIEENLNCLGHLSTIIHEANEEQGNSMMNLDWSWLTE

[6] = biological target: T3, Serine/threonine-protein kinase TBK1 (Homo sapiens); details: at 1 µM
[7] = biological target: T4, Inhibitor of nuclear factor kappa-B kinase subunit alpha (Homo sapiens); details: at 1 µM
[8] = biological target: T5, Serine/threonine-protein kinase TAO1 (Homo sapiens) (UniProt Q7L7X3); details: at 10 µM
T5 sequence (whole entry): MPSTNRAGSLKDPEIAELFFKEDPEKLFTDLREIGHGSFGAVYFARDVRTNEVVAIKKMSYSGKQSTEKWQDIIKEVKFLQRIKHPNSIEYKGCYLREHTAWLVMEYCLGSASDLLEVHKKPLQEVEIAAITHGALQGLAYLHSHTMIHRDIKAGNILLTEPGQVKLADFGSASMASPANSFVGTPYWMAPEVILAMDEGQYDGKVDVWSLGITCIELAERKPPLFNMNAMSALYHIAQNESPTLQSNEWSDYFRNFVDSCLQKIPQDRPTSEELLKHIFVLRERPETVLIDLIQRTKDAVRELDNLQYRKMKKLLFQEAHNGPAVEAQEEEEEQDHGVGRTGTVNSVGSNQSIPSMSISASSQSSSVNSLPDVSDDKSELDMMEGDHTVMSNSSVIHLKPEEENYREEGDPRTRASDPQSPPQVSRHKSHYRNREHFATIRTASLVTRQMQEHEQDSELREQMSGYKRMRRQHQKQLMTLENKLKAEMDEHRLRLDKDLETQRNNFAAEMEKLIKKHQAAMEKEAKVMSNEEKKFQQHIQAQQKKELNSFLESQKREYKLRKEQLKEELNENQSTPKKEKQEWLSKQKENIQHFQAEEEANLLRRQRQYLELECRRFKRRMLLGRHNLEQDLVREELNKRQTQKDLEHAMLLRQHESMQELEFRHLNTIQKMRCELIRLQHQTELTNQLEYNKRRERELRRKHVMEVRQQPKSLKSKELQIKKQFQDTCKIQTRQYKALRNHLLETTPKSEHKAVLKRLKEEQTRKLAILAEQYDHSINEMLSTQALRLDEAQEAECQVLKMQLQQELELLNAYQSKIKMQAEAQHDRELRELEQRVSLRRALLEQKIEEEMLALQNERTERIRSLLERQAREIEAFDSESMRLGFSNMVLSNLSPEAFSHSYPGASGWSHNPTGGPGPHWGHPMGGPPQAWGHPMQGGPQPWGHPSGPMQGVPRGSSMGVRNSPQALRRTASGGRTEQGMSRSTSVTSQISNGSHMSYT

[9] = biological target: T6, Serine/threonine-protein kinase TAO3 (Homo sapiens) (UniProt Q9H2K8); details: at 10 µM
T6 sequence (whole entry): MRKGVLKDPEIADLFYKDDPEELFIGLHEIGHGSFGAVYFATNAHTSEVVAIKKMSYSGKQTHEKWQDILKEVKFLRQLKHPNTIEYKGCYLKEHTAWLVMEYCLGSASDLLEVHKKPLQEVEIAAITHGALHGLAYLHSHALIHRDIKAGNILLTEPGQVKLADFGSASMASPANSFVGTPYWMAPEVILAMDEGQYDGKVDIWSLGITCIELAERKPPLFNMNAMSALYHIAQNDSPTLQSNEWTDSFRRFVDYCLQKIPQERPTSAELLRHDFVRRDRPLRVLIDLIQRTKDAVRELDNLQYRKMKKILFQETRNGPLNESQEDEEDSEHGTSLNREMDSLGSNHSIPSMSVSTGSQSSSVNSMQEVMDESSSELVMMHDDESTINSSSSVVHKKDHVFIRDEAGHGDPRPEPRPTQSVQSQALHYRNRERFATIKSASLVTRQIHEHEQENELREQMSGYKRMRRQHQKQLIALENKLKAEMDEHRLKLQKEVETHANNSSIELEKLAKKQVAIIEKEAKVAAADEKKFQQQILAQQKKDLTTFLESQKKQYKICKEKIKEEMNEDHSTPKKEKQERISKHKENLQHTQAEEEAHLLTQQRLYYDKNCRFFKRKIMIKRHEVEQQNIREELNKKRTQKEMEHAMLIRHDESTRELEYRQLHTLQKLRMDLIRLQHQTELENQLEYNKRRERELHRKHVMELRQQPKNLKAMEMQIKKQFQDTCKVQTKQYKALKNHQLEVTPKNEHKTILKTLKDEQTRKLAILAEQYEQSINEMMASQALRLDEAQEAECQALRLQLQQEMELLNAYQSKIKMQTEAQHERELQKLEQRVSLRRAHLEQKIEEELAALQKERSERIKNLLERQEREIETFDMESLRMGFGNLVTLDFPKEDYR

[10] = biological target: T7, Inhibitor of nuclear factor kappa-B kinase subunit beta (Homo sapiens) (UniProt O14920); details: at 1 µM
T7 sequence (whole entry): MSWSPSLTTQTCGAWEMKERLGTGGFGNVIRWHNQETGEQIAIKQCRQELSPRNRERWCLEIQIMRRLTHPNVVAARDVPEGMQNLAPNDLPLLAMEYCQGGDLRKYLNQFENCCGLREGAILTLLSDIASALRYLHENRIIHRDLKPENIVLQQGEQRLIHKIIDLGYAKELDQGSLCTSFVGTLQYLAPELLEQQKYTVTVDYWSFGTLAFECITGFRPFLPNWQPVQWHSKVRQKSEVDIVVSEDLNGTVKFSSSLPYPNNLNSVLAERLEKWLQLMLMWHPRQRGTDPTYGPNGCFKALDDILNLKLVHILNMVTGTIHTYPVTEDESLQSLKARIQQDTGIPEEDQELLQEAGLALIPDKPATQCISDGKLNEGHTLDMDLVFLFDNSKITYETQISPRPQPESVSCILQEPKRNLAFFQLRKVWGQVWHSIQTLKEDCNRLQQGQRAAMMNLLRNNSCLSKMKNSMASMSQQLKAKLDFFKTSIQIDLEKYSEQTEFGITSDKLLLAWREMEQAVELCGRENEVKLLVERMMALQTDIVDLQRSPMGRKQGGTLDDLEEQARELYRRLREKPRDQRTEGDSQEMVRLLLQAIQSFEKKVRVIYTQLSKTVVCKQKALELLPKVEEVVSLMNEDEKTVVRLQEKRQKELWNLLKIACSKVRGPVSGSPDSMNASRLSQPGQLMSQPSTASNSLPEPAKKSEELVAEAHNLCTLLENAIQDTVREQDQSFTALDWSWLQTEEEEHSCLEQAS

[11] = biological target: T7, Inhibitor of nuclear factor kappa-B kinase subunit beta (Homo sapiens); details: at 10 µM

SMILES: Cc1cc(C)c(/C=C2\C(=O)Nc3ccccc32)[nH]1
- residual activity [1]: 76%
- residual activity [2]: 71%
- residual activity [3]: 105%
- residual activity [4]: 52%
- residual activity [5]: 73%

SMILES: NC(=O)c1cccc(-c2cc(Nc3ccc(OC(F)(F)F)cc3)ncn2)c1
- residual activity [2]: 95%
- residual activity [6]: 98%
- residual activity [4]: 79%
- residual activity [7]: 128%
- residual activity [5]: 149%

SMILES: O=S(=O)(NCCNC/C=C/c1ccc(Br)cc1)c1cccc2cnccc12
- residual activity [8]: 59%
- residual activity [9]: 61%
- residual activity [4]: 66%
- residual activity [10]: 126%
- residual activity [11]: 100%
